Assay results from PubChem BioAssay.
The source made the active and inactive calls.

Key:
[1] = A549 cell viability effects, profiling panel, calcein-AM fluorescence, 48 h, basal (AID 1162); conditions: higher = more signal
[2] = adipocyte viability effects, profiling panel, cell-based, 3T3-L1 adipocytes, calcein-AM fluorescence, 48 h, basal (AID 1163); conditions: 3T3-L1 adipocytes viability, higher = more signal
[3] = HepG2 cell viability effects, profiling panel, calcein-AM fluorescence, 48 h, basal (AID 1164); conditions: higher = more signal
[4] = MM1S cell viability effects, profiling panel, calcein-AM fluorescence, 48 h, basal (AID 1165); conditions: higher = more signal;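 also: viability of MM1S multiple myeloma cells under basal unstimulated conditions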
[5] = basal RPMI8226 viability, no added stimulus, profiling panel, cell-based, calcein-AM fluorescence, 48 h, PK04 Diversity Set (AID 1166); conditions: RPMI8226 myeloma viability, higher = more signal;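 also: cells grown under basal conditions without added stimulus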
[6] = basal HepG2 mitochondrial membrane potential changes, profiling panel, cell-based, JC-1 fluorescence, 24 h, 100 nL compound (AID 1167); conditions: higher = more signal
[7] = basal 3T3-L1 adipocyte mitochondrial potential changes, profiling panel, cell-based, JC-1 fluorescence, 3T3-L1 adipocytes, 24 h, 100 nL compound (AID 1168); conditions: JC-1 mitochondrial fluorescence, higher = more signal, called active from +8 up or from −8 down
[8] = basal RPMI8226 mitochondrial membrane potential changes, profiling panel, cell-based, JC-1 fluorescence, 24 h, 100 nL compound (AID 1169); conditions: RPMI8226 myeloma, JC-1 mitochondrial potential fluorescence, higher = more signal
[9] = basal MM1S mitochondrial membrane potential changes, profiling panel, cell-based, JC-1 fluorescence, 24 h, 100 nL compound (AID 1170); conditions: higher = more signal
[10] = A549 lung cancer cell viability effects, profiling panel, resazurin fluorescence, 24 h, PK04 Diversity Set (AID 1171); conditions: higher = more signal, called active from +8 up or from −8 down
Also: test concentration not given here.

Compound	z-score [1]	z-score [2]	z-score [3]	z-score [4]	z-score [5]	z-score [6]	z-score [7]	z-score [8]	z-score [9]	z-score [10]
COC(=O)[C@@]1(Cc2ccc(OC)cc2)[C@H]2c3cc(C(=O)N4CCCC4)n(Cc4cccc5ccccc45)c3C[C@H]2CN1C(=O)c1ccccc1	-0.249	-0.305	1.39	-0.47	-0.718	2.15	-0.198 (inactive)	-0.427	-1.26	-0.506 (inactive)
COc1ccc([Si](C)(C)[C@@H]2[C@@H](CC(=O)N3Cc4ccccc4C[C@H]3CO)O[C@]3(C(=O)N(C)c4ccccc43)[C@H]2C)cc1	-2.16	0.0677	-4.12	-2.66	-4.4	-0.682	1.08 (inactive)	-1.14	-2.28	-1.42 (inactive)
CCCCCCc1nc(-c2cc(C)c(OC)c(C)c2)c(C)c2c1[Si](C(C)C)(C(C)C)OC2	-0.499	1.66	-0.289	-2.84	-1.44	0.797	0.354 (inactive)	-0.18	-1.6	0.197 (inactive)
C[N+](C)(C)CCCC[C@@H]1NC(=O)[C@H]2C[C@@H](C(=O)NCCCCCCN)[C@@H](c3ccc(O)cc3)N2C1=O	0.811	0.629	0.38	-1.39	0.135	1.28	0.367 (inactive)	-0.0466	0.596	0.169 (inactive)
O=C1O[C@H](c2ccccc2)[C@H](c2ccccc2)N2[C@H]1[C@@H](C(=O)O)[C@]1(C(=O)Nc3ccc(C#CC4=CCCCC4)cc31)[C@H]2c1ccc(O)cc1	0.576	-0.029	0.85	-3.14	-2.25	-3.42	0.0262 (inactive)	-1.03	-0.657	0.391 (inactive)
CCOC(=O)C[C@H]1[C@H](OC(=O)c2cc3ccccc3oc2=O)[C@@H](NC(=O)c2ccc(-c3ccccc3)cc2)c2cc(OCCCO)ccc2N1C(=O)c1ccc2ccccc2n1	0.224	0.198	1.25	0.0181	0.624	0.259	-0.023 (inactive)	0.174	-0.122	0.73 (inactive)
CCOC(=O)C1=C[C@@H](c2ccccc2)N(S(=O)(=O)c2ccc(C)cc2)[C@H]1c1ccccc1Cl	-0.968	-0.426	0.0009	-0.938	-0.435	2.6	0.422 (inactive)	1.01	0.38	1.09 (inactive)
CCCC[C@@H](O)C1=C(COc2ccccc2)C[C@H]2C(=O)N(C)C(=O)[C@H]2[C@H]1CO	0.683	0.0659	1.54	0.196	0.131	1.11	0.56 (inactive)	0.547	-2.03	-0.703 (inactive)
O=C(NCC(F)(F)F)[C@@H]1c2ccccc2C(=O)N(Cc2ccc(OC(F)(F)F)cc2)[C@H]1c1ccc(CO)cc1	0.0723	-0.302	-0.27	-0.404	-0.207	1.66	0.506 (inactive)	0.941	-0.54	1.01 (inactive)
O=C1O[C@H](c2ccccc2)[C@H](c2ccccc2)N2[C@H]1[C@@H](C(=O)Nc1nc3ccccc3s1)[C@]1(C(=O)Nc3ccc(C#CCCO)cc31)[C@H]2c1ccc(O)cc1	0.695	0.215	-0.257	-2.26	-3.96	-3.86	-0.525 (inactive)	-1.25	-1.48	0.679 (inactive)
O[C@@H](Cc1ccccc1)[C@@H](/C=C/C1CC1)N(CC#Cc1ccccc1)Cc1cccc(Cl)c1	0.136	-0.166	0.891	-0.217	-0.0958	-0.549	0.274 (inactive)	0.256	-1.16	2.89 (inactive)
CN(C)C(=O)[C@]1(CCS(=O)(=O)c2ccccc2)N=C(c2ccc(OCCCO)cc2)O[C@@H]1c1ccccc1N=[N+]=[N-]	1.12	0.503	0.591	-0.133	0.517	0.621	-0.00563 (inactive)	-1.18	-0.809	-0.859 (inactive)
COC(=O)[C@@]1(Cc2ccccc2N=[N+]=[N-])N=C(c2ccc(OCCCO)cc2)O[C@H]1c1ccccc1N=[N+]=[N-]	-1.53	0.342	-5.52	-3.65	-4.04	-1.63	-0.0913 (inactive)	-1.13	-2.92	-2.94 (inactive)
C=CCC(OC(C)=O)[C@@H]1[C@@H](N(Cc2cccc3ccccc23)C(=O)Cc2ccc(F)cc2)c2cc(OCCCO)ccc2N1C(=O)c1ccc2ccccc2n1 (stereo not given in full)	-0.359	0.389	-0.117	0.866	-0.381	1.69	-0.109 (inactive)	0.515	-0.669	0.067 (inactive)
